FEN1 inh-1 – qHTS Assay for the Inhibitors of Human Flap endonuclease 1 (FEN1); P39748; Recombinant FEN1 flap cleavage, fluorescence, 15 min; Potency, µM (titrated, usually from 114 µM), without a hit: top-dose activity change, negative = inhibition, hits mostly inhibitors; 0.35% of 390,000 active; AID 588795, 2011; note: % is set by controls: 0 for no effect and ±100 for the full control effect; nearly all actives have a fitted effect of over 65% in size
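In this screen, 50 nM flap DNA substrate was added to 10 nM FEN1 pretreated with compound for 15 min at room temperature; cleavage was followed with reads at 0 and 15 min, and Hill fitting gave concentration–response parameters.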
POLB inh – qHTS Assay for Inhibitors of DNA Polymerase Beta; Pol beta primer extension/strand displacement, fluorescence kinetic; Potency, µM (top dose mostly 114 µM), for the others: at the top dose activity change, negative = inhibition, most hits filed as inhibitors; 1.3% of 340,000 active; AID 485314, 2010; note: % is set by controls: 0 for no effect and ±100 for the full control effect
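Human Pol beta at 10 nM; strand-displacement substrate 50 nM final. Compound exposure 15 min at room temperature before start, reaction 10 min at room temperature.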
Pol kappa inh-1 – qHTS for Inhibitors of Polymerase Kappa | DNA polymerase kappa (Homo sapiens), Q9UBT6 | purified Pol kappa, fluorescent DNA synthesis assay, 10 min | Potency, µM (titrated, usually from 107 µM), inactives show top-dose activity, negative = inhibition, hits mostly inhibitors | 0.53% of 400,000 active; note: % is set by controls: 0 for no effect and ±100 for the full control effect
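10 nM Pol kappa was preincubated with compounds for 15 min at room temperature. Reaction started with 50 nM (final) substrate. Fluorescence read kinetically at 0 and 10 min.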
TDP1 block – qHTS Assay for Inhibitors of Tyrosyl-DNA Phosphodiesterase (TDP1). 0.28% of 350,000 active. Potency, µM (doses to about 130 µM), inactives show at the highest dose activity change, negative = inhibition, actives largely listed as inhibitors. Tyrosyl-DNA phosphodiesterase 1 (Homo sapiens), Q9NUW8. recombinant TDP1, AlphaScreen DNA substrate cleavage; note: % is set by controls: 0 for no effect and ±100 for the full control effect; nearly all actives have a fitted effect of over 40% in size
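Here, a 5' biotin and 3' phosphotyrosine-FITC DNA oligonucleotide reports Tdp1 activity: intact substrate bridges AlphaScreen beads, while cleavage leaves a 3' phosphate and drops signal. All incubations at room temperature.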
Pol eta inh-1 – qHTS for Inhibitors of Polymerase Eta | 1.2% of 390,000 active | recombinant Pol eta, fluorescent DNA replication assay | AID 588591, 2011 | Potency, µM (doses to about 114 µM), for inactives: at the highest dose activity change, negative = inhibition, hits mostly inhibitors | DNA polymerase eta (Homo sapiens), Q9Y253; note: % is set by controls: 0 for no effect and ±100 for the full control effect
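Pol eta (10 nM) was preincubated with compounds for 15 min at room temperature, after which fluorescent replication substrate (50 nM final) was added to start the reaction. Fluorescence was read kinetically at 0 and 10 min.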
POLI inh – qHTS for Inhibitors of Polymerase Iota | Potency, µM (highest dose often 115 µM), without a hit: top-dose activity, negative = inhibition, usual class: inhibitors | DNA polymerase iota (Homo sapiens), Q9UNA4 | Pol iota fluorescent replication assay, 10 min | 1% of 390,000 active
Target sequence (Q9UNA4 whole entry, looked up): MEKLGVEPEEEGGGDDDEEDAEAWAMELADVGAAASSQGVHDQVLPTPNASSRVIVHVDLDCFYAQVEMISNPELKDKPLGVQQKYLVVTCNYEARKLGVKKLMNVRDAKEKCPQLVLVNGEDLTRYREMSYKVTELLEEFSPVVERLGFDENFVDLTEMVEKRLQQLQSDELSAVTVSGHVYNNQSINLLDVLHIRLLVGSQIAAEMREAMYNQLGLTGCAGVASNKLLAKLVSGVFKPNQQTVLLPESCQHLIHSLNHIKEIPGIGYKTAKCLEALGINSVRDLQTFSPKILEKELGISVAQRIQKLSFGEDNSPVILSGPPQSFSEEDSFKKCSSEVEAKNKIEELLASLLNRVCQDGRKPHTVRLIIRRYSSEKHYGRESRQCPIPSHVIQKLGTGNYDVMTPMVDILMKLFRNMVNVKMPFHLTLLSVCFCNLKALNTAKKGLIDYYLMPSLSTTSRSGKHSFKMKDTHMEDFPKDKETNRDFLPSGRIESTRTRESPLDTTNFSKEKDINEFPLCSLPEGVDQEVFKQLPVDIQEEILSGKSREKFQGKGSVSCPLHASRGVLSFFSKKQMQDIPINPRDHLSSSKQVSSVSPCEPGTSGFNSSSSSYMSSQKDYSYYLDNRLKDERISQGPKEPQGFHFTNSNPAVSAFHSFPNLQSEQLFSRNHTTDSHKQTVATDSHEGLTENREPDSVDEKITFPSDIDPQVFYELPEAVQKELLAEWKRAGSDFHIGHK
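Fluorescent replication assay read twice, at 0 min and 10 min after adding 50 nM (final) substrate. Enzyme (10 nM) and compounds were first incubated 15 min at room temperature; enzyme-free buffer wells were negative controls.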
PGK validate – qHTS for inhibitors of Phosphogylcerate Kinase: Hit Validation Screen; TbPGK coupled GAPDH assay, Kinase-Glo luminescence; shares compounds with Pol kappa inh-1; 79% of 500 active; AID 686980, 2013; Potency, µM (titrated, usually from 57.5 µM), for inactives: at the top dose activity change, negative = inhibition, most hits filed as inhibitors; note: % is set by controls: 0 for no effect and ±100 for the full control effect; nearly all actives have a fitted effect of over 65% in size
Pol iota confirm – qHTS for Inhibitors of Polymerase Iota: Confirmatory Assay for Cherry-picked Compounds. Pol iota primer extension, TAMRA/BHQ fluorescence. Potency, µM, actives largely listed as inhibitors. shares compounds with Pol kappa inh-1. 77% of 1,500 active
Pol kappa inh-2 – qHTS for Inhibitors of Polymerase Kappa: Confirmatory Assay for Cherry-picked Compounds | shares compounds with Pol eta inh-1 | purified Pol-kappa, fluorescent strand-displacement substrate | Potency, µM, hits mostly inhibitors | 76% of 920 active | AID 720501, 2013
Pol eta inh-2 – qHTS for Inhibitors of Polymerase Eta: Confirmatory Assay for Cherry-picked Compounds; 64% of 2,600 active; Potency, µM, actives largely listed as inhibitors; shares compounds with Pol eta inh-1; Pol eta primer extension, TAMRA/BHQ fluorescence, 10 min
FEN1 inh-2 – qHTS Assay for the Inhibitors of FEN1: Confirmatory Assay for Cherry-picked Compounds. Potency, µM, usual class: inhibitors. FEN1 flap cleavage, TAMRA/BHQ2 fluorogenic DNA substrate. 79% of 880 active. shares compounds with FEN1 inh-1. AID 720498, 2013; note: nearly all actives have a fitted effect of over 60% in size
Numbers without * were called inactive; [ ] = another dose, or the depositor's remark. Most compounds without a hit are left out; they make up all but 2.4% or so of the library. Calls come from the whole dose curve; as a rule, active = well fitted curve in the direction sought with a large enough effect; inconclusive = small, poorly fitted or top-dose-only effect, or another doubt; inactive = no such curve, though single readings can be large; an effect the other way counts as inactive or inconclusive. Potency is the fitted concentration of half-maximal effect.

Fc1cc(F)c2nc(Nc3nc4cc5c(cc4s3)OCO5)sc2c1 was read as FEN1 inh-1 inconclusive, POLB inh inconclusive, Pol kappa inh-1 inconclusive, TDP1 block inconclusive, Pol eta inh-1 2.8µM*, POLI inh inconclusive, Pol iota confirm inconclusive and FEN1 inh-2 43*.
For CCn1c(SCc2nc3sc(C(=O)O)c(C)c3c(=O)[nH]2)nc2ccccc21 the results were FEN1 inh-1 13µM*, POLB inh 8.9µM*, Pol kappa inh-1 3.5µM*, TDP1 block 8.9µM*, Pol eta inh-1 0.71µM*, POLI inh 2.8µM*, PGK validate inconclusive, Pol iota confirm 9.5*, Pol eta inh-2 2.7* and FEN1 inh-2 21*.
Screening N/C(=N\OC(=O)c1ccc(Cl)cc1Cl)c1ccccn1 returned FEN1 inh-1 -6%, POLB inh -12%, Pol kappa inh-1 -28%, TDP1 block 5%, Pol eta inh-1 -10% and POLI inh -1%.
O=C1c2cccc(NCCCNCCO)c2C(=O)c2cccc(NCCCNCCO)c21 was read as FEN1 inh-1 3.5µM*, Pol kappa inh-1 32µM*, Pol eta inh-1 4.5µM*, POLI inh 45µM*, Pol iota confirm 19*, Pol kappa inh-2 17*, Pol eta inh-2 38* and FEN1 inh-2 4.3*.
CCC1Nc2ncnc(N3CCOCC3)c2N(Cc2ccccc2)C1=O (configuration not stated) was read as FEN1 inh-1 -6%, Pol kappa inh-1 -2%, TDP1 block -2%, Pol eta inh-1 0% and POLI inh 1%.
Screening C[C@@](Cc1ccccc1)(NC(=O)CN)c1ccccc1 returned Pol kappa inh-1 -9%[19.4 µM] and TDP1 block 6%.
For Nc1cccc2cc(S(=O)(=O)O)ccc12 the results were FEN1 inh-1 8.9µM*, Pol kappa inh-1 10µM*, Pol eta inh-1 4µM*, POLI inh 4µM*, Pol iota confirm 75*, Pol kappa inh-2 19*, Pol eta inh-2 27* and FEN1 inh-2 67*.
O=C(O)[C@H]1Cc2ccccc2CN1S(=O)(=O)c1ccc(F)cc1 was read as FEN1 inh-1 -13%, POLB inh -2%, Pol kappa inh-1 -7%, TDP1 block -1%, Pol eta inh-1 -6% and POLI inh 3%.
CCN(CC)CCCNc1nc2ccccc2c2[nH]c3ccc(OC)cc3c12 was read as FEN1 inh-1 3.5µM*, Pol kappa inh-1 18µM*, Pol eta inh-1 10µM*, POLI inh 18µM*, Pol iota confirm 3*, Pol kappa inh-2 3.4*, Pol eta inh-2 30* and FEN1 inh-2 2.7*.
N=C1/C(=C/c2ccc(-c3cccc(C(=O)O)c3)o2)C(=O)N=C2SC=C(c3ccccc3)N12 was read as FEN1 inh-1 inconclusive, POLB inh 28µM*, Pol kappa inh-1 7.1µM*, TDP1 block 35µM*, Pol eta inh-1 3.2µM*, POLI inh 4µM*, PGK validate 37µM*, Pol iota confirm 19*, Pol eta inh-2 7.6* and FEN1 inh-2 24*.
`Cc1ccc(NC(=O)CN2C(=O)N/C(=C\c3cccn3-c3cccc(C(=O)O)c3)C2=O)cc1` gave FEN1 inh-1 79µM*, POLB inh 4µM*, Pol kappa inh-1 45µM*, TDP1 block 2.8µM*, Pol eta inh-1 3.5µM*, POLI inh 14µM*, PGK validate 15µM*, Pol iota confirm 19*, Pol kappa inh-2 42*, Pol eta inh-2 27* and FEN1 inh-2 76*.
Cc1ccc(S(=O)(=O)N2CCN(c3nc(-c4ccnnc4)nc4ccccc34)CC2)cc1 was read as FEN1 inh-1 11%, Pol kappa inh-1 14%, TDP1 block -1% and POLI inh 13%.
For O=C(O)c1ccc(-n2cccc2/C=C2/NC(=O)N(c3cccc(Cl)c3)C2=O)cc1 the results were FEN1 inh-1 40µM*, POLB inh 2.2µM*, Pol kappa inh-1 16µM*, TDP1 block 1.6µM*, Pol eta inh-1 3.5µM*, POLI inh 2µM*, PGK validate 5.8µM*, Pol iota confirm 3.4*, Pol eta inh-2 9.5* and FEN1 inh-2 67*.
For Cc1ccc(NCc2ccc(O)c3ncccc23)cc1 the results were FEN1 inh-1 -14%, POLB inh 3%, Pol kappa inh-1 1%, TDP1 block 0%, Pol eta inh-1 -16% and POLI inh 69%.
Cn1c(Cl)nc2ccccc21 was read as FEN1 inh-1 -5%, POLB inh -1%, Pol kappa inh-1 -19%, TDP1 block 2%, Pol eta inh-1 2% and POLI inh 10%.
For CCCC(=O)N(Cc1cc(=O)[nH]c2ccccc12)c1ccc(OC)cc1 the results were FEN1 inh-1 0%, POLB inh 17%, Pol kappa inh-1 -7%, Pol eta inh-1 -7% and POLI inh 1%.
C/C(C/C(C)=C1/SC(=S)NC1=O)=C1\SC(=S)NC1=O was read as FEN1 inh-1 13µM*, POLB inh 16µM*, Pol kappa inh-1 20µM*, Pol eta inh-1 3.5µM*, POLI inh 3.5µM*, Pol iota confirm 30*, Pol eta inh-2 6* and FEN1 inh-2 19*.
